Assay [1] deals with human RAR-related Orphan Receptor gamma (RORg), RORC (gene 6097) (UniProt P51449). The assay can be described thus: ATG_RORg_TRANS: Attagene TRANS-FACTORIAL HepG2 Assay for human RAR-related Orphan Receptor gamma (RORg) (AID 2283011; active means hit-call score of the fitted dose curve at least 0.9, where 1 is the maximum). A digest of the protocol: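 Readout: reporter transcript induction (RT-PCR, fluorescent primer extension, capillary electrophoresis) after 24 h compound exposure of transiently transfected HepG2 cells carrying a RORg-Gal4 chimera and GAL4-UAS reporters; DMSO served as baseline, with increasing signal fitted.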

Assay [2] addresses human Thyroid Receptor alpha (THRa1), THRA (gene 7067) (UniProt P10827). Put plainly: ATG_THRa1_TRANS: Attagene TRANS-FACTORIAL HepG2 Assay for human Thyroid Receptor alpha (THRa1) (AID 2283014; active means hit-call score of the fitted dose curve at least 0.9, where 1 is the maximum). A digest of the protocol: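 HepG2 cells transiently transfected with multiplexed GAL4-UAS reporter units for exogenous chimeric THRa1-Gal4; reporter mRNA measured 24 h after dosing by RT-PCR, 6-FAM labelling, HpaI digestion and capillary electrophoresis. Gain-of-signal fitted versus DMSO baseline.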

Read-out in assay [3]: E-selectin (Homo sapiens) (UniProt P16581)
The assay can be described thus: BSK_3C_Eselectin: BioMAP Diversity Plus: 3C Assay for Eselectin Biomarker Activity (AID 2283015). The following applies: primary human endothelial cells (HUVEC); actives raise or lower the signal. A digest of the protocol:
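Primary human umbilical vein endothelial cells (3C system) were dosed with chemical and cell-surface E-selectin measured by ELISA 24 h later. Bidirectional curve fitting used DMSO as negative control and baseline.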

Read-out in assay [4]: Interleukin-1 alpha (IL1a), IL1A (gene 3552)
The assay can be described thus: BSK_BE3C_IL1a: BioMAP Diversity Plus: BE3C Assay for Interleukin-1 alpha (IL1a) Biomarker Activity (AID 2283016). The following applies: primary human bronchial epithelial cells; actives raise or lower the signal. Summed up: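 Human primary bronchial epithelial cells, 24 h chemical exposure; IL-1a quantified by ELISA, fitted bidirectionally against DMSO. Cytotoxicity assessed in parallel by SRB total-protein staining at the time of measurement.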

Read-out in assay [5]: Monocyte Chemoattractant Protein-1 (MCP1), CCL2 (gene 6347)
The assay can be described thus: BSK_4H_MCP1: BioMAP Diversity Plus: 4H Assay for Monocyte Chemoattractant Protein-1 (MCP1) Biomarker Activity (AID 2283018). Particulars: primary human endothelial cells (HUVEC); actives raise or lower the signal. A digest of the protocol: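 Human umbilical vein endothelial cells (4H system) exposed to chemicals for 24 h in 96-well format. MCP-1 measured by ELISA; bidirectional fitting against DMSO, with SRB total-protein staining in parallel cultures for cytotoxicity.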

Read-out in assay [6]: Human Leukocyte Antigen - DR isotype (HLADR), HLA-DRA (gene 3122)
Put plainly: BSK_3C_HLADR: BioMAP Diversity Plus: 3C Assay for Human Leukocyte Antigen - DR isotype (HLADR) Biomarker Activity (AID 2283019). Particulars: primary human endothelial cells (HUVEC); actives raise or lower the signal. Summed up: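 Primary human umbilical vein endothelial cells (3C system) were dosed with compound and cell-surface HLA-DR was quantified by ELISA at 24 h. Activity was fitted bidirectionally against DMSO as negative control and baseline.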

Read-out in assay [7]: Interleukin-8 (IL8), CXCL8 (gene 3576)
The assay can be described thus: BSK_3C_IL8: BioMAP Diversity Plus: 3C Assay for Interleukin-8 (IL8) Biomarker Activity (AID 2283020). The following applies: primary human endothelial cells (HUVEC); actives raise or lower the signal. A digest of the protocol:
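Primary human umbilical vein endothelial cells were dosed for 24 h. IL-8 was quantified by ELISA and fitted bidirectionally against DMSO. Cytotoxicity was assessed in parallel cultures by SRB staining at 560 nm.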

Read-out in assay [8]: Monokine induced gamma interferon (MIG), CXCL9 (gene 4283)
Put plainly: BSK_3C_MIG: BioMAP Diversity Plus: 3C Assay for Monokine induced gamma interferon (MIG) Biomarker Activity (AID 2283021). Particulars: primary human endothelial cells (HUVEC); actives raise or lower the signal. A digest of the protocol: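 HUVEC primary endothelial cultures dosed with chemical; MIG quantified by ELISA at 24 h. Data fitted bidirectionally against DMSO control, with parallel SRB total-protein staining for cytotoxicity.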

The target of assay [9] is human Vitamin D Receptor (VDR), VDR (gene 7421) (UniProt P11473). The assay can be described thus: ATG_VDR_TRANS: Attagene TRANS-FACTORIAL HepG2 Assay for human Vitamin D Receptor (VDR) (AID 2283022; active means hit-call score of the fitted dose curve at least 0.9, where 1 is the maximum). A digest of the protocol: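 HepG2 cells were transiently transfected with multiple GAL4-UAS reporter units, so signal reflects exogenous chimeric receptor-Gal4 activity. After 24 h compound exposure, reporter mRNA was measured by RT-PCR, fluorescent labelling and capillary electrophoresis, fitted for gain of signal versus DMSO.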

The nature of assay [10]: BSK_3C_SRB: Viability Assessment in the BioMAP Diversity Plus: 3C Assay (AID 2283023).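 Further: fitted both ways against DMSO so a hit may be signal rise or drop.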 The following applies: primary human endothelial cells (HUVEC). A digest of the protocol:
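Primary human umbilical vein endothelial cells in the 3C system were read 24 h after compound dosing. Total protein was stained with 0.1% sulforhodamine B after 10% TCA fixation and read at 560 nm, with bidirectional fitting against DMSO as baseline.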

Read-out in assay [11]: Matrix Metallopeptidase 1 (MMP1), MMP1 (gene 4312)
The assay can be described thus: BSK_BE3C_MMP1: BioMAP Diversity Plus: BE3C Assay for Matrix Metallopeptidase 1 (MMP1) Biomarker Activity (AID 2283024). The following applies: primary human bronchial epithelial cells; actives raise or lower the signal. A digest of the protocol: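 Human primary bronchial epithelial cells (BE3C system) dosed for 24 h; MMP-1 quantified by ELISA. Bidirectional fit against DMSO; cytotoxicity tracked in parallel cultures by SRB total-protein staining.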

Assay [12] can be described thus: BSK_3C_Vis: BioMAP Diversity Plus: 3C Assay for Morphology Visualization (AID 2283025).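 Further: fitted both ways so gain or loss versus DMSO counts.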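 On AC50: light microscopy image of cell morphology used as background control.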 Particulars: primary human endothelial cells (HUVEC). Summed up:
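Human umbilical vein endothelial cell morphology was inspected by light microscopy 24 h after chemical dosing; scored bidirectionally relative to DMSO.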

Read-out in assay [13]: Pselectin, SELP (gene 6403)
Put plainly: BSK_4H_Pselectin: BioMAP Diversity Plus: 4H Assay for Pselectin Biomarker Activity (AID 2283026). Particulars: primary human endothelial cells (HUVEC); actives raise or lower the signal. Summed up: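 Primary human umbilical vein endothelial cells were treated 24 h, and cell-surface P-selectin was then quantified by ELISA. Bidirectional fit versus DMSO; cytotoxicity checked in parallel cultures by SRB total-protein staining.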

Assay [14] can be described thus: BSK_4H_SRB: Viability Assessment in the BioMAP Diversity Plus: 4H Assay (AID 2283027).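 Further: cells exposed to compound for 24 h before staining.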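 On AC50: curves fitted both ways versus DMSO so AC50 may be loss or gain.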 Particulars: primary human endothelial cells (HUVEC). Summed up:
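Absorbance at 560 nm of SRB-stained total protein served as the viability read-out in confluent primary human umbilical vein endothelium 24 h after chemical treatment. Curves were fitted bidirectionally against DMSO as negative control.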

Assay [15] is described as follows: BSK_BE3C_SRB: Viability Assessment in the BioMAP Diversity Plus: BE3C Assay (AID 2283028). Particulars: primary human bronchial epithelial cells. A digest of the protocol:
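Human primary bronchial epithelial cells were exposed to test chemicals for 24 h. Total protein in parallel cultures was then measured by staining with 0.1% sulforhodamine B after 10% TCA fixation, with absorbance read at 560 nm. Activity was fitted bidirectionally against DMSO.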

Read-out in assay [16]: Thrombomodulin, THBD (gene 7056)
Put plainly: BSK_3C_Thrombomodulin: BioMAP Diversity Plus: 3C Assay for Thrombomodulin Biomarker Activity (AID 2283029). The following applies: primary human endothelial cells (HUVEC); actives raise or lower the signal. Summed up: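 Human umbilical vein endothelial cells were exposed to chemicals for 24 h; cell-surface thrombomodulin quantified by ELISA, with bidirectional fitting against DMSO baseline.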

Read-out in assay [17]: Urokinase-type plasminogen activator receptor (uPAR), PLAUR (gene 5329)
Put plainly: BSK_4H_uPAR: BioMAP Diversity Plus: 4H Assay for Urokinase-type plasminogen activator receptor (uPAR) Biomarker Activity (AID 2283030). Particulars: primary human endothelial cells (HUVEC); actives raise or lower the signal. Summed up: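 Primary human umbilical vein endothelial cells were exposed to chemical for 24 h before cell-surface uPAR was quantified by ELISA. Activity was fitted bidirectionally against the DMSO negative control baseline.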

Read-out in assay [18]: Monocyte Chemoattractant Protein-1 (MCP1), CCL2 (gene 6347)
The assay can be described thus: BSK_3C_MCP1: BioMAP Diversity Plus: 3C Assay for Monocyte Chemoattractant Protein-1 (MCP1) Biomarker Activity (AID 2283017). The following applies: primary human endothelial cells (HUVEC); actives raise or lower the signal. Summed up: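 Primary human umbilical vein endothelial cells (3C system) were exposed to test chemical for 24 h, after which MCP-1 was quantified by ELISA. Activity was fitted bidirectionally against DMSO as negative control and baseline.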

In assay [19] the target is Retinoic acid receptor RXR-alpha (Homo sapiens) (UniProt P19793). Put plainly: ATG_RXRa_TRANS: Attagene TRANS-FACTORIAL HepG2 Assay for human Retinoid X Receptor alpha (RXRa) (AID 2283012; active means hit-call score of the fitted dose curve at least 0.9, where 1 is the maximum). Summed up:
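HepG2 cells transiently transfected with GAL4-UAS reporter units and chimeric RXRa-Gal4 protein, treated 24 h. Reporter mRNA measured by RT-PCR, fluorescent labelling, HpaI digestion and capillary electrophoresis. Induction fitted against DMSO.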

For assay [20], the target named is human Retinoid X Receptor beta (RXRb), RXRB (gene 6257) (UniProt P28702). Put plainly: ATG_RXRb_TRANS: Attagene TRANS-FACTORIAL HepG2 Assay for human Retinoid X Receptor beta (RXRb) (AID 2283013; active means hit-call score of the fitted dose curve at least 0.9, where 1 is the maximum). A digest of the protocol: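 HepG2 cells were transiently transfected with multiplexed GAL4-UAS reporters and a chimeric RXRb-Gal4 construct, then exposed for 24 h. Reporter mRNA was quantified by RT-PCR, FAM labeling, HpaI digestion and capillary electrophoresis; gain of signal was scored against DMSO.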

SMILES strings stand for the structures. Results filed as inconclusive are left out. The source made the active and inactive calls. How the source made its calls, unless noted: active means hit-call score of the fitted dose curve at least 0.9, where 1 is the maximum; inactive means score below 0.9.

Chain of human Vitamin D Receptor (VDR), VDR (gene 7421) (P11473 whole entry, looked up, the tested form may be a part): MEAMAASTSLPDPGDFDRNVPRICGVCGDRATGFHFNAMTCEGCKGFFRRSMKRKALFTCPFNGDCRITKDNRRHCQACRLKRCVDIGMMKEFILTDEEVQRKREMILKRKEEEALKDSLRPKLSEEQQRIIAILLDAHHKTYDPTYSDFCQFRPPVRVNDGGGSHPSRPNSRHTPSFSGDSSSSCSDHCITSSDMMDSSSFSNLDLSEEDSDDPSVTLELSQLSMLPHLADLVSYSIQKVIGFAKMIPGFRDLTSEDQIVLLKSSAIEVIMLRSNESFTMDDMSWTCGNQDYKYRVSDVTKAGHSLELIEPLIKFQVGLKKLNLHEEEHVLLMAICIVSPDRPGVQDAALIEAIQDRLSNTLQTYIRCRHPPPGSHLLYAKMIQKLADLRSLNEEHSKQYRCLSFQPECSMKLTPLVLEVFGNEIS
Chain of Retinoic acid receptor RXR-alpha (Homo sapiens) (P19793 whole entry, looked up, the tested form may be a part): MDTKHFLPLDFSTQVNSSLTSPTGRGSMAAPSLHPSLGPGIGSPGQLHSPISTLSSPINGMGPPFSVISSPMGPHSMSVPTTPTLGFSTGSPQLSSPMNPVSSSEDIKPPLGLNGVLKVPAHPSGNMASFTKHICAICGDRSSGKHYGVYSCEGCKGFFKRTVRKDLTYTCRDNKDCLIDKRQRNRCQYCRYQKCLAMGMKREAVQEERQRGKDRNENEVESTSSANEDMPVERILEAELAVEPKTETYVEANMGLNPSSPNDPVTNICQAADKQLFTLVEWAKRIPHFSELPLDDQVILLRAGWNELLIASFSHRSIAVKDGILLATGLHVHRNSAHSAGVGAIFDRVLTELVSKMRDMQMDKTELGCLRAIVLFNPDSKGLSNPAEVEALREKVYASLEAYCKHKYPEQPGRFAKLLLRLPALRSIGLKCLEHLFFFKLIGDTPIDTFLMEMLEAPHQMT
Chain of human RAR-related Orphan Receptor gamma (RORg), RORC (gene 6097) (P51449 whole entry, looked up, the tested form may be a part): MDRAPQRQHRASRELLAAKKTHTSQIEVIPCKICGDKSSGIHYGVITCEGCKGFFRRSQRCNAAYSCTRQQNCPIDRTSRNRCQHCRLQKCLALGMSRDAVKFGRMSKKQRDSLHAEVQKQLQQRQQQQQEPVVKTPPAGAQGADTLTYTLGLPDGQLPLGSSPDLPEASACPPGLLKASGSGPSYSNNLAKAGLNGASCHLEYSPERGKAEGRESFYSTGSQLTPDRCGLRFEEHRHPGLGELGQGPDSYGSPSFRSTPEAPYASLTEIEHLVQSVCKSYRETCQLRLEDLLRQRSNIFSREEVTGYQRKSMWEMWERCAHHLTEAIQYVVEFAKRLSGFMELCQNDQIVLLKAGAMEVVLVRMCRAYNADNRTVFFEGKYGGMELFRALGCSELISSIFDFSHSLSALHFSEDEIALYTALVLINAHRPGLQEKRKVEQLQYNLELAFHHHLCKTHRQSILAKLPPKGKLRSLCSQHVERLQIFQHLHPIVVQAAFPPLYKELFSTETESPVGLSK
Chain of E-selectin (Homo sapiens) (P16581 whole entry, looked up): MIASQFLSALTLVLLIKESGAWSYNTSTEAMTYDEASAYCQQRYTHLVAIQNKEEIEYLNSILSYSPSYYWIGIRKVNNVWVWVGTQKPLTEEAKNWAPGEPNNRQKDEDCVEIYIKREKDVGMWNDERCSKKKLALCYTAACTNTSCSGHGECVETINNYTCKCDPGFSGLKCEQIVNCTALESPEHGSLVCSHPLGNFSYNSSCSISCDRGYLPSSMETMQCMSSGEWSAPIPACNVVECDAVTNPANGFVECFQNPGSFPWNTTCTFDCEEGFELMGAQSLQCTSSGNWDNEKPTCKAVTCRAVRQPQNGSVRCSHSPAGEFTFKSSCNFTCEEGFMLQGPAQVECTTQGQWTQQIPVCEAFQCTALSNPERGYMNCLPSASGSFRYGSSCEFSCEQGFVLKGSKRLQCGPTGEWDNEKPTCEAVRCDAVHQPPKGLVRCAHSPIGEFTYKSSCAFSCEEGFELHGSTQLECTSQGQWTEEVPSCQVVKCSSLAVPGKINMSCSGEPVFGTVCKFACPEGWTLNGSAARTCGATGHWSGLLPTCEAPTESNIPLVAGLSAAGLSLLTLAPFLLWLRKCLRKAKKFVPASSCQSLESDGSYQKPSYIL
Chain of human Thyroid Receptor alpha (THRa1), THRA (gene 7067) (P10827 whole entry, looked up, the tested form may be a part): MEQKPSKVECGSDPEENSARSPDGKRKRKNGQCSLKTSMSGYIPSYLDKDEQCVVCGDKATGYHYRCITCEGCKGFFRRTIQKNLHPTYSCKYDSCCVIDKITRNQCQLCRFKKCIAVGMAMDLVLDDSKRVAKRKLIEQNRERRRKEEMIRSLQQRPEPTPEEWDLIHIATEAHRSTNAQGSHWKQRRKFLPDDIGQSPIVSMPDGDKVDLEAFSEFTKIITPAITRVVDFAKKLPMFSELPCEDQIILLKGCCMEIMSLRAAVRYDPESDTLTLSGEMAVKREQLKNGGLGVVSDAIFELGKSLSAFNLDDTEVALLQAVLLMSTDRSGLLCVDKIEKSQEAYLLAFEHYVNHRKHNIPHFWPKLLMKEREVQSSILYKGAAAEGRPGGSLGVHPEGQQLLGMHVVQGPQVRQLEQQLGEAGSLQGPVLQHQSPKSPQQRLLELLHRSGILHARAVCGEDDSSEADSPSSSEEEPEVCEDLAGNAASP
Chain of human Retinoid X Receptor beta (RXRb), RXRB (gene 6257) (P28702 whole entry, looked up, the tested form may be a part): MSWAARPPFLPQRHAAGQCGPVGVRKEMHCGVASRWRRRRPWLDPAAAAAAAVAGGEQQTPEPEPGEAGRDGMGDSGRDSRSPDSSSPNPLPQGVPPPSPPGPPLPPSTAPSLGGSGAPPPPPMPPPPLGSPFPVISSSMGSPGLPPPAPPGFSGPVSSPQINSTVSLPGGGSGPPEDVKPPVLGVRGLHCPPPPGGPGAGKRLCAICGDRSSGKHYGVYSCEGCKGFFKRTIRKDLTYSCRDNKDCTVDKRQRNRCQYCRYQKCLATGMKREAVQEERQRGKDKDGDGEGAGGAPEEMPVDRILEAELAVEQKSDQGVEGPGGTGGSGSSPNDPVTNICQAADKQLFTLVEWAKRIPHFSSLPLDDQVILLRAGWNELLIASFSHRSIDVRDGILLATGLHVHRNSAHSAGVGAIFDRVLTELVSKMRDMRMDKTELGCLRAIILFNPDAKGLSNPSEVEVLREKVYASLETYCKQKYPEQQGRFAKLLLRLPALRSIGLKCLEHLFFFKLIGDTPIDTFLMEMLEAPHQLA

On to `O=C(CCl)NCO`, for which the outcome in assay [1], in assay [2], in assay [3], in assay [4], in assay [5] and in assay [6] was inactive. Besides, the result in [7], in assay [8], in assay [9], in assay [10], in [11] and in assay [12] was inactive. Moreover, the result in assay [13], in assay [14], in [15], in assay [16] and in assay [17] was inactive.
Consider `CC(C)(c1ccccc1)c1cc(-n2nc3ccccc3n2)c(O)c(C(C)(C)c2ccccc2)c1`, for which the compound was called inactive in [1] and in assay [2].
In the case of `CC(C)(COCC1CO1)COCC1CO1` (stereo not given), the result in assay [1], in assay [2], in assay [3], in assay [4], in assay [18] and in [5] was inactive. Also, the outcome in [7], in assay [8], in assay [10], in assay [11], in assay [12] and in assay [13] was inactive. For the same compound, the result in [14], in [15], in [16] and in assay [17] was inactive.
With `COCCl`, the compound was classed as inactive in assay [1], in assay [2] and in [9].
As for `CC(c1ccc(O)cc1)c1ccc(O)cc1`, the outcome in assay [19] was inactive.
`CC(C)[N+](=O)[O-]`: the compound was classed as inactive in assay [1] and in assay [2].
Regarding `Nc1ccc(N)cc1`, the result in assay [1], in assay [2], in assay [3], in assay [4], in [5] and in assay [6] was inactive. In addition, the outcome in assay [7], in [8], in assay [9], in assay [10], in assay [11] and in assay [13] was inactive. Moreover, the result in assay [14], in assay [15], in assay [16] and in assay [17] was inactive. The AC50 in assay [12] was 19.9 µM (active).
For `Cc1cc(C(C)(C)c2ccc(O)c(C)c2)ccc1O`, the result in [1], in [2], in assay [8], in assay [9], in assay [11] and in [15] was inactive. The outcome in assay [16] was inactive. Besides, the AC50 in assay [3] was 15.8 µM (active); in [4] it was 15.7 µM (active); in assay [18], 19.3 µM (active); in [5], 12.5 µM (active); in assay [7] it was 18.2 µM (active); in assay [10], 17 µM (active). For the same compound, the half-maximal activity concentration (AC50) in assay [12] was 18.7 µM (active); in [13], 17.7 µM (active); in assay [14], 14.3 µM (active); in assay [17], 15.3 µM (active).
With `C=CC(=O)NC(C)(C)CC(C)=O`, the compound was classed as inactive in assay [1], in assay [2] and in assay [9].
Turning to `CCC[N+](CCC)(CCC)CCC`, the compound was called inactive in assay [19] and in assay [20].
`C=CCOC(N)=O`: the call in [1] and in assay [9] was inactive.
On to `CC(O)(CS(=O)(=O)c1ccc(F)cc1)C(=O)Nc1ccc(C#N)c(C(F)(F)F)c1` (stereo not given), for which, in [19], the compound was classed as inactive.
Regarding `N#Cc1ccccc1N`, the compound was called inactive in assay [1], in assay [2] and in [9].
For `O=C(CBr)c1ccc(O)cc1`, the result in assay [1] and in assay [9] was inactive.
Consider `CCCCN(CCCC)C(=S)S`, for which the outcome in [1], in assay [20] and in [9] was inactive.
As for `CCCCOC(=O)COC(=O)c1ccccc1C(=O)OCCCC`, the outcome in assay [1], in assay [2], in [3], in [4], in assay [5] and in [7] was inactive. The outcome in assay [8], in assay [10], in assay [11], in assay [13], in assay [14] and in assay [15] was inactive. In addition, the outcome in [16] and in assay [17] was inactive.

The AC50 is the concentration giving half of the maximal activity seen.

These data come from PubChem BioAssay (EPA / NIEHS).
